Reference: PubChem BioAssay (NCI)
“And” between values parts separate entries of the source, which are not always exact repeats. Equal values may be shown once. About 83,000 compounds went through this panel and 20% of them were active in at least one assay; those are over-represented in the sample as a whole.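 Plates (96-well) were seeded with cells, treated with compound at one concentration, and incubated for 48 hours before percent growth was determined.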 The source made the active and inactive calls. The calls were made as follows: active = growth percent below 10; inactive = the rest.

What was measured:
Test in all cases: NCI-60 one-dose screen, 48 h (100 = growth as untreated, 0 = no growth, -100 = all killed)
Conditions in all cases: 10 µM
T-47D breast = tested on: T-47D breast
BT-549 breast = tested on: BT-549 breast
MDA-MB-435 melanoma = tested on: MDA-MB-435 melanoma
SW-620 colon = tested on: SW-620 colon
MCF7 breast = tested on: MCF7 breast
HCT-116 colon = tested on: HCT-116 colon
HCC-2998 colon = tested on: HCC-2998 colon
KM12 colon = tested on: KM12 colon
MDA-MB-468 breast = tested on: MDA-MB-468 breast

Measured: growth

COc1ccc(-c2cc(C(=O)N=Nc3c(O)[nH]c4ccc(Br)cc34)c3ccccc3n2)cc1
active: SW-620 colon -59.9% | MCF7 breast -6.48%
inactive: T-47D breast 58.4% | BT-549 breast 96.3% | MDA-MB-435 melanoma 52.7% | HCT-116 colon 16.9% | HCC-2998 colon 23.4% | KM12 colon 23.1% | MDA-MB-468 breast 11.1%

COc1ccc(CCN2C(=O)/C(=C/c3csc(C#N)n3)SC2=S)cc1OC
inactive: BT-549 breast 24.5% | MDA-MB-435 melanoma 23.5% | HCC-2998 colon 116% | KM12 colon 35%
active: T-47D breast -7.6% | SW-620 colon -20.5% | MCF7 breast -15.9% | HCT-116 colon -69.1% | MDA-MB-468 breast -80.6%

O=c1oc2ccc(-c3ccc(F)cc3F)cc2c(=O)n1-c1ccc(Cl)c(C(F)(F)F)c1
active: T-47D breast -12.5% | BT-549 breast -37.4% | MDA-MB-435 melanoma -5.35% | MCF7 breast -16.2% | HCT-116 colon 9.46% | HCC-2998 colon 2.17% | KM12 colon -14% | MDA-MB-468 breast 3.54% and -40.4%
inactive: SW-620 colon 13%

CCCn1c(=O)c2[nH]c(-c3ccc(OCc4nc5ccc(C)cc5[nH]4)cc3)nc2n(CCC)c1=O
active: T-47D breast -13.2%
inactive: BT-549 breast 36.3% | MDA-MB-435 melanoma 49.1% | SW-620 colon 27.5% | MCF7 breast 17.6% | HCT-116 colon 14.6% | HCC-2998 colon 61.6% | KM12 colon 69.7% | MDA-MB-468 breast 16.7%

COc1ccccc1[C@H]1C(C(=O)c2ccc(O)cc2)C2(N[C@@H]1c1ccccc1)C(=O)Nc1ccc(Br)cc12 (some centres undefined)
inactive: T-47D breast 45.8% | BT-549 breast 54% | MDA-MB-435 melanoma 14.2% | SW-620 colon 13.6% | HCT-116 colon 39.6% | KM12 colon 14.3%
active: MCF7 breast 3.19% | HCC-2998 colon -38.6% | MDA-MB-468 breast -42.9%

COc1ccc(-c2nc(S(=O)(=O)c3ccc(C)cc3)c(S(C)(=O)=O)o2)cc1
active: T-47D breast -75.7% | BT-549 breast -12.5% | MDA-MB-435 melanoma -97.1% | SW-620 colon -58.5% | MCF7 breast -53.1% | HCT-116 colon -0.211% | HCC-2998 colon -87.6% | KM12 colon -19% | MDA-MB-468 breast -92.9%

O=c1[nH]n(C(=S)N/N=C/c2ccc(F)cc2)c(=O)c2ccccc12
inactive: T-47D breast 58.7% | BT-549 breast 70.1% | MDA-MB-435 melanoma 84.5% | SW-620 colon 30.4% | MCF7 breast 15.9% | HCC-2998 colon 92.9% | KM12 colon 36.2% | MDA-MB-468 breast 57.7%
active: HCT-116 colon -66%

C#CCNC(=O)[C@]12CCC(C)(C)C[C@H]1C1=CC[C@@H]3[C@@](C)(CCC#N)[C@H](C(=C)C)CC[C@@]3(C)[C@]1(C)CC2
inactive: T-47D breast 28% | BT-549 breast 75.6% | MDA-MB-435 melanoma 72.2% | SW-620 colon 74.1% | MCF7 breast 34% | HCT-116 colon 27.2% | HCC-2998 colon 75.4% | KM12 colon 54.8% | MDA-MB-468 breast 34.7%

CC1(C)CC[C@]2(C(=O)N3CCOCC3)CC[C@]3(C)C(=CC[C@@H]4[C@@]5(C)CC[C@H](NCO)C(C)(C)[C@@H]5CC[C@]43C)[C@H]2C1
active: T-47D breast -72.4% | BT-549 breast -92.2% | MDA-MB-435 melanoma -96.4% | SW-620 colon -88.8% | MCF7 breast -80.3% | HCT-116 colon -88.9% | HCC-2998 colon -78.1% | KM12 colon -90.5% | MDA-MB-468 breast -97%

COC[C@@H](CC(C)C)N=C1N/C(=C\c2ccc3ncsc3c2)C(=O)N1C
inactive: MDA-MB-435 melanoma 22.1% | HCT-116 colon 14.5%
active: T-47D breast -7.71% | BT-549 breast 7.17% | SW-620 colon 2.99% | MCF7 breast -23.3% | HCC-2998 colon 5.06% | KM12 colon 9.52% | MDA-MB-468 breast -5.24%

O=C(Nc1cccc(C(F)(F)F)c1)c1cncc(C#Cc2cnc3cccnn23)c1
inactive: T-47D breast 13.5% | BT-549 breast 15.4% | MDA-MB-435 melanoma 25.6% | SW-620 colon 34.3% | HCT-116 colon 15.4% | HCC-2998 colon 46.9% | MDA-MB-468 breast 47.8%
active: MCF7 breast 8.36% | KM12 colon 7.46%

O=C(/C=C/Nc1ccccc1)c1ccc2c(c1)Nc1ccccc1S2
inactive: T-47D breast 78.1% | BT-549 breast 95.6% | MDA-MB-435 melanoma 85% | SW-620 colon 89.3% | MCF7 breast 68.6% | HCT-116 colon 79.2% | HCC-2998 colon 95.4% | KM12 colon 87% | MDA-MB-468 breast 61.5%

CC(=O)Nc1ccc(-n2cnc3cc(-c4ccc(O)cc4)ccc32)cc1C
active: MDA-MB-435 melanoma -13.2% | MDA-MB-468 breast -7.11%
inactive: T-47D breast 32.6% | BT-549 breast 50.7% | SW-620 colon 44.2% | MCF7 breast 50.9% | HCT-116 colon 70% | HCC-2998 colon 60.7% | KM12 colon 22.1%

Cc1ccc2nc(-c3ccc(-c4nnc(SCC(=O)Nc5ccc(Br)cc5)o4)cc3)[nH]c2c1
inactive: T-47D breast 50.8% | BT-549 breast 86.8% | MDA-MB-435 melanoma 59.9% | SW-620 colon 82.8% | MCF7 breast 45.1% | HCT-116 colon 67.4% | HCC-2998 colon 105% | KM12 colon 70.4% | MDA-MB-468 breast 80.6%

COc1ccc(C=CC(=O)c2ccc(-n3c(C)nc4c(cnn4-c4ccccc4)c3=O)cc2)cc1
inactive: T-47D breast 34.7% | BT-549 breast 45% | MDA-MB-435 melanoma 11.2% | SW-620 colon 75.1% | HCC-2998 colon 86.8% | KM12 colon 31.6% | MDA-MB-468 breast 11.3%
active: MCF7 breast 8.3% | HCT-116 colon 9.71%

COc1ccccc1[C@H]1C(C(=O)c2ccc(Cl)cc2)C2(N[C@@H]1c1ccccc1)C(=O)Nc1ccccc12 (some centres undefined)
active: T-47D breast 6.01% | BT-549 breast -22.7% | MDA-MB-435 melanoma -58.7% | SW-620 colon 5.84% | MCF7 breast -11.1% | HCT-116 colon 0.0933% | HCC-2998 colon -51.1% | KM12 colon -13.5% | MDA-MB-468 breast -29.6%

COc1cc2c3c(n(CCCN4CCOCC4)c(=O)c2cc1OC)-c1nc2c(cc1C3=O)OCO2
inactive: T-47D breast 14.5% | MDA-MB-435 melanoma 16.4% | SW-620 colon 22.2% | MCF7 breast 14% | HCT-116 colon 15.6% | HCC-2998 colon 37.7% | KM12 colon 32.1%
active: BT-549 breast 4.91% | MDA-MB-468 breast -29%

O=C(COc1ccc(NC(=O)Nc2ccc(Cl)cc2)cc1)N=Nc1c(O)[nH]c2ccc([N+](=O)[O-])cc12
inactive: BT-549 breast 22.2% | MDA-MB-435 melanoma 17% | SW-620 colon 19.9% | HCC-2998 colon 26.3%
active: T-47D breast 7.65% | MCF7 breast -36.4% | HCT-116 colon -37.8% | KM12 colon -46.6% | MDA-MB-468 breast -54.6%

Cc1cc(C)nc(NS(=O)(=O)c2ccc(N/C(N)=N/c3nccc(-c4cccs4)n3)cc2)n1
inactive: T-47D breast 78.8% | BT-549 breast 111% | MDA-MB-435 melanoma 106% | SW-620 colon 102% | MCF7 breast 67.6% | HCT-116 colon 96.4% | HCC-2998 colon 127% | KM12 colon 96.9% | MDA-MB-468 breast 106%

CC(C)CCSc1nc(NC2CC2)c(C#N)c(-c2ccc(C(C)C)cc2)n1
inactive: T-47D breast 100% | BT-549 breast 100% | MDA-MB-435 melanoma 112% | SW-620 colon 114% | MCF7 breast 97.9% | HCT-116 colon 108% | HCC-2998 colon 115% | KM12 colon 107% | MDA-MB-468 breast 106%

O=c1c2ccccc2nc(COc2ccccc2)n1/N=C/c1ccc(F)cc1
inactive: T-47D breast 57.4% | BT-549 breast 94.7% | MDA-MB-435 melanoma 86.2% | SW-620 colon 93.2% | MCF7 breast 80.4% | HCT-116 colon 75.3% | HCC-2998 colon 104% | KM12 colon 93.5% | MDA-MB-468 breast 78%

COc1ccsc1/C=N/NC(=O)c1[nH]c2ccc(Br)cc2c1-c1ccccc1
active: T-47D breast -2.72% | MDA-MB-435 melanoma 2.33% | MCF7 breast 1.13% | HCT-116 colon 0.361% | HCC-2998 colon -5.18% | KM12 colon -0.302% | MDA-MB-468 breast -6.2%
inactive: BT-549 breast 13.8% | SW-620 colon 18.4%

COC(=O)C(Cc1ccc(O)c(O)c1)NC(=O)C(CSC/C=C(\C)CCCC(C)CCCC(C)CCCC(C)C)NC(C)=O (centres undefined)
active: T-47D breast -0.796% | MDA-MB-468 breast 6.4%
inactive: BT-549 breast 23.3% | MDA-MB-435 melanoma 30% | SW-620 colon 19.8% | MCF7 breast 24.4% | HCT-116 colon 21.2% | HCC-2998 colon 19.3% | KM12 colon 16.4%

Clc1cccc(N/N=C/c2c[nH]c3ccccc23)n1
active: BT-549 breast 3.11% | KM12 colon 9.99% | MDA-MB-468 breast -10.1%
inactive: T-47D breast 27.4% | MDA-MB-435 melanoma 19.8% | SW-620 colon 52.1% | MCF7 breast 11.2% | HCT-116 colon 23.4% | HCC-2998 colon 30.2%

O=C(c1ccc(Cl)cc1)C1[C@H](c2ccc(Br)cc2)[C@@H](c2ccccc2)NC12C(=O)Nc1ccccc12 (some centres undefined)
active: T-47D breast 1.59% | BT-549 breast -9.62% | MDA-MB-435 melanoma -46.5% | SW-620 colon 3.46% | MCF7 breast -4.24% | HCC-2998 colon -39.3% | KM12 colon -3.73% | MDA-MB-468 breast -6.54%
inactive: HCT-116 colon 10.7%

C[C@H]1[C@H](C)CC[C@]2(COC(=O)CCC(=O)NCC#CCN3CCNCC3)CC[C@]3(C)C(=CC[C@@H]4[C@@]5(C)CCCNC(C)(C)[C@@H]5CC[C@]43C)[C@H]12
inactive: T-47D breast 40% | BT-549 breast 55.4% | MDA-MB-435 melanoma 32.4% | HCT-116 colon 10.5% | KM12 colon 32.4% | MDA-MB-468 breast 17.9%
active: SW-620 colon -2.55% | MCF7 breast 1.4% | HCC-2998 colon -41.7%
